Shown are actives, neighbours in structure and some others; about 3% of the full set was active somewhere.
CSC inhib – cancer stem cell inhibition. cancer stem cell-like cells viability, luminescence. AID 2717. inhibition, % at 7.5 µM. 300,000 tested, 1.1% active; in the data active means inhibition above about 75%; inconclusive means no clear call, values can overlap the other calls; tested in HMLE shEcad cells
KLF5 inhibitor – suppresses KLF5 promoter-driven expression. DLD-1 KLF5 promoter-luciferase reporter, luminescence. inhibition, % at 5 µM. 290,000 tested, 0.23% active. AID 1700;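 active means inhibition above a per-plate limit of that plate's mean compound inhibition plus 3 SD, cut at about 60% in these data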;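 further: 0% = DMSO wells and 100% = LY294002 at 200 µM; higher means less KLF5 promoter-driven luciferase light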
SKKanGAS inh – blocks kanamycin growth of S. pyogenes SKKanGAS strain; 300,000 tested, 1.3% active; BacTiter-Glo, 6 h; inhibition, % at 7.5 µM; AID 1662;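 active means mean replicate score, as percent of positive control median, at least 50; inconclusive means mean below 50 but one replicate at or above 50; inactive means mean and every replicate below 50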;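 further: strain carries kanamycin resistance gene driven by streptokinase promoter and grows in 40 µg/ml kanamycin; loss of luminescence reflects streptokinase promoter inhibition or plain growth inhibition; 0% = median of DMSO wells and 100% = positive control at its reference dose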
aSyn 5UTR inh – MLPCN primary screen, SNCA 5' untranslated region. alpha-synuclein 5'UTR reporter, inhibitor activity. inhibition, % (tested at 7.5 µM). 300,000 tested, 0.82% active; in the data active means inhibition above about 60%; inconclusive means no clear call, values can overlap the other calls;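 further: H4 neuroglioblastoma cells stably carrying SNCA 5'UTR luciferase fusion; 0% = DMSO wells and 100% = positive control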
IEC-6 tox-1 – IEC-6 cytotoxicity, counter-screen for KLF5 inhibitors. luminescence viability. inhibition, % at 5 µM. 290,000 tested, 0.78% active. AID 1825; in the data active means inhibition above about 22%;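 further: 0% = plate median of test compound wells and 100% = cytotoxic reference compound wells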
KLF5 inh confirm – KLF5 inhibition, confirmation assay; shares compounds with KLF5 inhibitor; DLD-1 KLF5 promoter firefly luciferase reporter, luminescence; inhibition, % at 4 µM; 610 tested, 79% active; AID 1834;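 active means inhibition above a set limit taken from the earlier primary screen, cut at about 63% in these data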;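 further: 0% = DMSO wells and 100% = LY294002 at 200 µM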
IEC-6 tox-2 – counter-screen for KLF5 inhibitors: cytotoxicity in rat IEC-6 cells | inhibition, % at 4 µM | 610 tested, 56% active | shares compounds with KLF5 inhibitor | IEC-6 rat intestinal cells, viability luminescence; in the data active means inhibition above about 23%;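 further: cells exposed to compounds for 48 hours before viability read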
The depositor's hits bear a star; ? = inconclusive; . = no result given.

SMILES	CSC inhib	KLF5 inhibitor	SKKanGAS inh	aSyn 5UTR inh	IEC-6 tox-1	others
O=C(c1cc([N+](=O)[O-])ccc1N1CCCCC1)N1CCc2ccccc21	56.0	-7.5	-13.7	81.2*	-3.4
COc1ccc(OC)c(-n2c(SCC(=O)NCC3CCCO3)nc3ccccc3c2=O)c1 (stereo not given)	-3.7	.	.	.	.
CC1CCCN(c2nc(-c3cccnc3)nc3scc(-c4ccccc4)c23)C1 (stereo not given)	-3.3	7.3	38.9	-28.9	2.0
COc1ccccc1N1CCN(c2nc(C)nc3c2oc2ccccc23)CC1	.	66.7*	?	89.5*	79.9*	KLF5 inh confirm=79.0*;IEC-6 tox-2=64.2*
Cc1cc(S(=O)(=O)NCc2ccc(N3CCN(C)CC3)cc2)c(C)s1	40.6	-10.5	-3.3	-22.4	0.1
O=C(Nc1ccccc1NS(=O)(=O)c1ccc(F)cc1)C1CCC1	5.0	-7.6	5.0	27.9	-3.0
COc1ccccc1-c1nc(-c2ccccn2)no1	44.5	-11.4	24.5	76.5*	17.9
CCN(CC)c1ccc2c(c1)OC(N)=C(C#N)C2c1cccnc1 (stereo not given)	8.8	19.4	4.2	75.3*	8.8
COc1ccc(S(=O)(=O)N2c3ccccc3OCC2C)cc1 (stereo not given)	5.3	84.0*	13.8	39.2	78.6*	KLF5 inh confirm=79.3*;IEC-6 tox-2=59.5*
CCCOc1ccc(-c2nnc(-c3cccs3)o2)cc1	-0.4	-183.2	10.4	45.2	-11.5
O=C(COC(=O)c1ccccc1NCCO)Nc1cccc(S(=O)(=O)NC2=NCCCCC2)c1	-11.6	.	0.8	10.1	.
COC(=O)C1=C(N)Oc2cc(C)n(CC3CCCO3)c(=O)c2C1c1ccccc1OC (stereo not given)	-13.0	-15.1	-1.8	-0.9	4.5
COc1ccc(-n2nc3c(N4CCC(C(=O)NCCc5ccccc5C)CC4)nnc(C)c3c2C)cc1	?	-20.8	-8.2	19.4	5.8
O=C1CCCc2oc3c(cc(NS(=O)(=O)c4ccc5c6c(cccc46)C(=O)N5)c4ccccc43)c21	33.5	-23.0	53.7*	-17.3	1.4
COc1ccc(Cn2nc(C(=O)O)c3ccccc3c2=O)cc1F	1.9	-48.8	-1.2	18.6	1.4
Clc1ccccc1CN1CCN(c2ncccn2)CC1	4.3	-5.4	16.6	-9.3	4.2
CC(=O)c1sc(N/N=C/c2cccc(O)c2)nc1C	-16.3	-56.2	14.6	-337.9	3.2
Cc1ccsc1/C=N/Nc1ccc(C(=O)O)cc1	-6.6	63.5*	13.8	63.7*	9.4	KLF5 inh confirm=44.3;IEC-6 tox-2=-4.8
CCc1ccc(NC(=O)c2cnn3ccccc23)cc1	19.3	87.2*	-4.2	77.9*	6.9	KLF5 inh confirm=82.4*;IEC-6 tox-2=2.6
CCc1ccn2cc(-c3cc(-c4ccccc4)no3)nc2c1	29.4	83.8*	-2.1	94.4*	19.1	KLF5 inh confirm=82.2*;IEC-6 tox-2=-2.2
O=C(Nc1nc2cc3c(cc2s1)OCO3)C1=COCCO1	48.5	77.8*	15.5	94.5*	21.1	KLF5 inh confirm=49.2;IEC-6 tox-2=12.1
O=C(NNC(=S)NC(=O)C12CC3CC(CC(C3)C1)C2)c1ccncc1	-10.9	-12.9	107.7*	44.0	11.3
COc1ccc(/C=C/c2nc3ccccc3c(=O)o2)cc1	9.4	71.0*	13.6	101.5*	7.6	KLF5 inh confirm=55.1;IEC-6 tox-2=2.0
COc1ccc2nc(NC(=O)c3ccc(NC(=O)C4CCCO4)cc3)sc2c1 (stereo not given)	17.9	-0.1	7.6	-42.2	-6.4
Cc1nc2ccccc2n1CCc1nc2c3ccccc3nc(=S)n2[nH]1	-2.3	-28.8	-4.3	-0.8	-2.1
SMILES	CSC inhib	KLF5 inhibitor	SKKanGAS inh	aSyn 5UTR inh	IEC-6 tox-1	others
COc1cc2sc3ccc(C#CC4(O)CCCCC4)cc3c(=O)c2cc1OC	10.4	.	39.5	-136.6	.
Cn1nnnc1SCC(=O)NC1CCCc2ccccc21 (stereo not given)	-13.9	-23.6	-5.3	-20.5	-0.5
CC1CCN(S(=O)(=O)c2ccc3c(c2)C(=NO)c2cc(S(=O)(=O)N4CCC(C)CC4)ccc2-3)CC1	113.1*	17.9	.	.	-2.9
Cc1cc(C)c2nc(NC(=O)c3ccc(OCC4CCCO4)cc3)sc2c1 (stereo not given)	4.2	96.9*	0.6	-21.1	1.3	KLF5 inh confirm=99.4*;IEC-6 tox-2=-3.0
CCN(CC)S(=O)(=O)c1ccc2c(c1)C(=NO)c1cc(S(=O)(=O)N(CC)CC)ccc1-2	85.4*	1.5	5.0	114.9*	7.0
CCOC(=O)c1sc(NC(=O)c2cc3ccccc3o2)nc1C	8.1	81.8*	8.0	-113.5	5.8	KLF5 inh confirm=62.3*;IEC-6 tox-2=-4.2
COc1ccc(N2CC(O)=C(c3nc4ccccc4s3)C2=N)cc1	12.0	-24.0	7.7	5.7	3.5
COc1ccccc1-c1cn[nH]c1-c1ccc(OCc2ccc([N+](=O)[O-])cc2)cc1O	17.8	-15.1	0.7	6.3	-1.1
CCOC(=O)Cc1nc2ccccc2n(CC#N)c1=O	.	-7.4	8.6	20.4	-1.3
CCN(CC)c1ccc(/C=C2\C(=O)c3ccc(C(=O)O)cc3C2=O)cc1	-1.3	-17.9	.	.	-19.8
Cc1ccc(/C=C2\SC(=S)N(CCCC(=O)NC3CCCC3)C2=O)cc1	-1.5	65.3*	-4.3	97.5*	2.8	KLF5 inh confirm=3.9;IEC-6 tox-2=4.5
c1ccc(-c2nnsc2Sc2ccccn2)cc1	-10.9	-26.4	-2.4	-90.6	-1.1
CCc1cc(-c2n[nH]c(C)c2Oc2ccc(C(C)C)cc2)c(O)cc1O	113.0*	-26.7	109.3*	4.8	-2.1
COc1cccc(-c2nnc(NC(C)=O)o2)c1	-3.7	.	3.8	-34.1	.
CN(CCOc1ccccc1)C(=O)c1cc([N+](=O)[O-])ccc1N1CCOCC1	-2.9	.	15.6	-13.3	.
CCOC(=O)c1c(NC(=O)Cn2nc(C(F)(F)F)cc2C)sc(C)c1C	0.5	13.1	-6.7	24.0	1.9
CN(C)c1ccc(C2C=C(c3ccc(Cl)cc3OC(F)F)Nc3ncnn32)cc1 (stereo not given)	58.3	.	87.5*	-4.4	.
COc1ccc2ccccc2c1/C=N/Nc1ccc(Cl)c(C(=O)O)c1	9.5	-50.4	10.3	-22.3	-3.7
Cc1ccc(/C=C2/SC(=S)N(CCCC(=O)Nc3ccc(O)cc3)C2=O)cc1	.	67.5*	2.6	86.3*	4.6	KLF5 inh confirm=107.0*;IEC-6 tox-2=7.3
CCOc1ccc(NC(=S)N(C)C)cc1	4.4	27.8	-16.6	-5.4	-2.1
CC1CCN(c2ncnc3c2cnn3-c2ccccc2)CC1	49.9	-155.1	-7.7	-118.8	-1.8
Cc1csc(NC(=O)CCc2c(C)nc3cc(-c4ccc(Cl)cc4)nn3c2C)n1	28.7	-1.4	.	.	10.0
O=C(CSc1ccccc1F)NCCCN1CCCC1=O	-2.7	.	-4.6	-5.2	.
COC(=O)C1=C(N)Oc2cc(N(C)C)ccc2C1c1ccccc1OC (stereo not given)	41.4	-6.3	-18.4	82.8*	3.0
CCOC(=O)c1ccc(NC(=O)c2nc[nH]c2C(=O)N[C@@H](Cc2ccccc2)C(=O)OC(C)(C)C)cc1	2.4	.	55.9*	-10.2	.
COc1ccc(-c2nc(-c3ccccn3)no2)cc1	87.6*	109.9*	.	107.4*	27.6*	KLF5 inh confirm=102.8*;IEC-6 tox-2=44.6*

Screening results (PubChem BioAssay)
